Six1-Eya2 inh: qHTS Assay for Inhibitors of the Six1/Eya2 Interaction | AlphaScreen GST-Six1/His-Eya2 binding, biochemical; hits give low values | activity change, % (test concentration not listed) | 360,000 compounds, 0.56% hits | AID 651725, 2012; in the data active means activity change below about -65%; inconclusive means mostly about -30% to -63%; further: on the % scale 0 is the no-effect control and ±100 the full control effect
Target sequence (O00167 whole entry, looked up): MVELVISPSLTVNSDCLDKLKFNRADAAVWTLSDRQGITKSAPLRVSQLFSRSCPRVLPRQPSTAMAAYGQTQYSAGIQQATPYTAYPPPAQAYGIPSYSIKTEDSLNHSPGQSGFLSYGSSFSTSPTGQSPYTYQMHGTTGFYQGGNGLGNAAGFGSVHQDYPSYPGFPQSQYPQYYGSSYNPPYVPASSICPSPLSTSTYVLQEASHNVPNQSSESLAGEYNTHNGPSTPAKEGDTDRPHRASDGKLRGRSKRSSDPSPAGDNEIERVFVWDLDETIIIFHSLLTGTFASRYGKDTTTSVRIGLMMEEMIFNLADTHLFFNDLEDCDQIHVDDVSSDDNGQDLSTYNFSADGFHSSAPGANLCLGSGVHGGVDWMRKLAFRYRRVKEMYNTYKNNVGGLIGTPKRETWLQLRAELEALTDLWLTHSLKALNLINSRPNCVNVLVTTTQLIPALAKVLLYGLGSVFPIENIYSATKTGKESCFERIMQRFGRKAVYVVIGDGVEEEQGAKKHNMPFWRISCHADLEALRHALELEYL
Target sequence (Q15475 whole entry, looked up): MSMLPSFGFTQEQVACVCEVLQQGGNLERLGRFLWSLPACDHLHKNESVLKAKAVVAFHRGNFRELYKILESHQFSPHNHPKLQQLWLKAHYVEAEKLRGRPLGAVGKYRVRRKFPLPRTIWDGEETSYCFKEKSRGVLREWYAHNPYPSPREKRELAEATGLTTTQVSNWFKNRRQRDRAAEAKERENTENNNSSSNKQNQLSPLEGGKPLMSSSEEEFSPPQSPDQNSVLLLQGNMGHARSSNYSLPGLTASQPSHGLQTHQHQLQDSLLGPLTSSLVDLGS
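Six1/Eya2 binding was read as AlphaScreen signal after compounds were pinned into GST-Six1 plus His-tagged Eya2 (5X stock 250/500 nM) in pH 8.0 Tris/NaCl/TCEP buffer, beads added, then incubated 1 h, 37 C, dark.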
CtBP-E1A blk: qHTS Assay for Inhibitors of the CtBP/E1A Interaction. CtBP / adenovirus E1A interaction (AlphaScreen). AlphaScreen GST-E1A/His-CtBP binding, 1536-well; hits give low values. activity change, % (no concentration beside the values). 340,000 compounds, 0.49% hits; in the data active means activity change below about -65%; inconclusive means mostly about -30% to -63%; further: on the % scale 0 is the no-effect control and ±100 the full control effect
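In 5 uL wells, 23 nL compound meets equimolar GST-E1A and His-CtBP (5X stock 125 nM each) for 2 h, 37 °C. Beads (5X, 50 ug/mL) then 1 h, 37 °C, dark.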
p53 reactivation: qHTS assay for re-activators of p53 using a Luc reporter | H1299 p53-A138V BP100-luciferase reporter, luminescence, 24 h | Potency, µM (top dose mostly 92.2 µM), inactives show at the highest dose activity change, positive = activation, hits mostly activators | 320,000 compounds, 0.063% hits | AID 504706, 2011; further: potency means the concentration at half of the fitted maximal effect; % of control where 0% means no effect; nearly all actives have a fitted effect of over 45% in size
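H1299 (p53-null), stable ts p53-A138V + BP100-Luc; 1000 cells/well, Opti-MEM/10% FBS; cpd 4 pt, 1:5; 24 h, 37 deg C, 5% CO2; detection reagent 10 min RT; luminescence.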
RORgamma inh: qHTS for inhibitors of ROR gamma transcriptional activity; Drosophila S2 Gal4-RORgamma UAS-luciferase reporter, 20 h; Potency, µM (doses to about 53.6 µM), for inactives: at the top dose activity change, negative = inhibition, actives largely listed as inhibitors; Nuclear receptor ROR-gamma (Mus musculus), P51450; AID 2551, 2010; 310,000 compounds, 5.4% hits; further: potency means the concentration at half of the fitted maximal effect; on the % scale 0 is the no-effect control and ±100 the full control effect; nearly all actives have a fitted effect of over 60% in size
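Stable Schneider cell line, Gal4 DNA-binding domain fused to ROR gamma, UAS-luciferase. Cmpd 1 hr RT → CuSO4 700 uM final → 20 hr RT → luciferase reagent 10 min → luminescence.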
Gal4-VP16 FLuc: VP16 counterscreen qHTS for inhibitors of ROR gamma transcriptional activity. Potency, µM (highest dose often 53.6 µM), for inactives: at the highest dose activity, negative = inhibition, usual class: inhibitors. Drosophila S2 Gal4-VP16 UAS-luciferase, luminescence, 20 h. AID 2546, 2010. 310,000 compounds, 3.5% hits;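 further: Gal4-VP16 expression switched on by copper sulfate through the metallothionein promoter; potency means the concentration at half of the fitted maximal effect; on the % scale 0 is the no-effect control and ±100 the full control effect; nearly all actives have a fitted effect of over 50% in size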
* marks the source's active call; other numbers are inactive results; ? = inconclusive; · = no result given; ! = a repeat was not active; [ ] = dose if it differs, or a comment. Shown are actives, neighbours in structure and some others; about 5.4% of the full set was active somewhere. Unless noted, the call rests on the fitted dose curve; in most records, active means well fitted curve in the direction sought with a large enough effect; inconclusive means small, poorly fitted or top-dose-only effect, or another doubt; inactive means no such curve, though single readings can be large; an effect the other way counts as inactive or inconclusive.

SMILES | Six1-Eya2 inh | CtBP-E1A blk | p53 reactivation | RORgamma inh | Gal4-VP16 FLuc
CC(Cc1ccccc1)=NNS(=O)(=O)c1ccc([N+](=O)[O-])cc1 | 5 | 3 | · | · | ·
CCOC(=O)C(=Cc1ccc(-n2cncn2)cc1)C(=O)OCC | -3 | 6 | -12% | ? | -93%
CCN(CC)S(=O)(=O)c1ccc(NC(=O)COC(=O)CNS(=O)(=O)/C=C/c2ccccc2)cc1 | -14 | -81* | -5% | -1% | -2%
CCN(CC)c1ccc(NC(=O)Nc2cccc(C(C)=O)c2)cc1 | 0 | ? | · | 7.9µM* | ?
CCOc1ccc(N2C(=O)CC(Sc3n[nH]c(-c4ccccc4)n3)C2=O)cc1 (configuration not stated) | -1 | · | 0% | ? | ?
COc1ccc(N=NC2C(=O)N(c3ccccc3)N=C2C)cc1 (configuration not stated) | -73* | ? | 0% | -34% | -6%
CC(=O)N1CCn2c3c(c4cc(C)ccc42)CCCC31 (configuration not stated) | -14 | · | -6% | 15% | -6%
Cc1ccc(S(=O)(=O)N2CCN(c3ccnc4cc(Cl)ccc34)CC2)cc1 | -4 | -6 | -2% | ? | 16µM*
C(=N\Nc1ccccc1)/c1nc2ccccc2s1 | -1 | · | 29% | 1% | 4%
O=C(COc1ccc2ccccc2c1)Nc1ccncc1 | -3 | -1 | 5% | ? | 13µM*
COc1cccc(N2CCN(C(=O)c3cccc(NC(=O)C4=C(C)OCCS4)c3)CC2)c1 | -19 | 1 | · | · | ·
C#C[C@@]1(O)CC[C@@H]2[C@@H]3CCC4=CC(=O)CC[C@@H]4[C@H]3CC[C@]21CC | · | · | · | 2%[16.9 µM] | 4%[17 µM]
CCOC(=O)/C(=N/Nc1ccc(Cl)cc1)Sc1nnnn1-c1ccc(C)cc1 | 5 | 17 | -7% | 6.3µM* | ?
CC(=O)c1cc2c(cc1F)C(C)(C)CCC2(C)C | 2 | 1 | · | · | ·
C=CCn1c(C)cc(C(=O)COC(=O)/C=C/c2c(C)nn(C3CCS(=O)(=O)C3)c2Cl)c1C (configuration not stated) | -19 | -7 | 5% | · | ·
O=C(O)c1ccccc1N/N=C\c1ccnc2ccccc12 | -8 | -2 | 1% | 5µM* | ?
COc1ccc(NC(=S)N2CCN(C/C=C/c3ccccc3)CC2)cc1 | -22 | -5 | 9% | ? | ?
O=c1c(-c2ccccc2)c1-c1ccccc1 | · | · | · | ? | 0.79µM*
COc1ccc(NC(=O)c2ccccn2)cc1 | -16 | 10 | -20% | 7.9µM* | 11µM*
O=C(O)c1cccc(CSc2nnc(-c3ccc(Cl)cc3)o2)c1 | -1 | · | 4% | ? | 0.79µM*
CCc1ccccc1NC(=S)N1CCCCCC1 | 2 | 4 | -4% | 14µM* | ?
Cc1ccccc1-c1cncnc1NCc1cccnc1 | · | · | · | 0% | -1%
N#CCSc1nc2ccc(N3CCCCC3)cc2c(=O)n1Cc1ccccc1 | -8 | -3 | 22% | 3.5µM* | ?
Cn1cc(-c2nc3cnc(N4CCNCC4)nc3n(C)c2=O)c2ccccc21 | · | · | · | 10µM* | 11µM*
Cc1ccc(CC(=O)NNC(=O)c2cccs2)cc1C | -2 | 3 | 10% | · | ·
SMILES | Six1-Eya2 inh | CtBP-E1A blk | p53 reactivation | RORgamma inh | Gal4-VP16 FLuc
CC1CCCC2(C1)NC(=S)c1c(sc3c1CCCC3)N2 (configuration not stated) | -3 | 24 | 9% | 32µM* | ?
COCc1cc(=O)[nH]c(-c2ccccc2)n1 | 1 | 3 | 4% | 2% | -18%
CCn1c(C)nc2cc(C(=O)OC)ccc21 | 0 | 4 | 1% | 21% | 1%
COc1ccc(NC(=S)N2CCN(C(c3ccccc3)c3ccccc3)CC2)c(OC)c1 | -20 | 4 | -1% | 5µM* | ?
Cc1scc(C(=O)N/N=C/c2ccc(Cl)s2)c1C | -6 | 2 | ? | 14µM* | 13µM*
COc1ccc(CC(=O)NNC(=O)c2cnccn2)cc1 | -2 | · | 7% | -12% | 2%
CCN(C(=S)NC(=O)Cc1ccc(OC)cc1)c1ccccc1 | 7 | -4 | · | · | ·
CCOC(=O)C1CCN(C(=O)c2c(C)oc3c2C(=O)c2ccccc2C3=O)CC1 | 2 | -3 | -12% | 11µM* | ?
CCOC(=O)COc1coc(CN2CCN(c3ccccc3)CC2)cc1=O | -1 | -11 | -2% | -3% | -5%
CCOC(=O)c1cnc(-n2nc(C)cc2C)nc1N1CCOCC1 | -10 | -22 | 6% | 10% | 11µM*
S=c1nc[nH]c2c1ncn2C1CCCO1 (configuration not stated) | -7 | -2 | -1% | -11% | -15%
c1ccc(N(c2ccccc2)c2nc(N3CCCC3)nc(-n3ccnc3)n2)cc1 | -2 | -7 | 12% | 7.1µM* | 11µM*
Cc1ccc(NC(=S)c2nc3ccccc3s2)cc1 | -6 | ? | 7% | 1µM* | 2µM*
CCNC(=S)NNC(=O)c1cc(-c2ccccc2C)nc2ccccc12 | -4 | -1 | -7% | 0.56µM* | -25%
N#CC(C(=S)Nc1ccccc1)c1nc2ccccc2[nH]1 (configuration not stated) | -12 | · | 18% | 1.1µM* | 2.5µM*
FC(F)(F)c1cc(-c2ccccc2)nc(N2CCOCC2)n1 | 75 | 53 | -2% | 0.79µM* | -2%
COc1ccc(/C=N/NC(=O)c2cccnc2)cc1CN1CCCc2ccccc21 | -22 | 0 | -7% | 10µM* | -29%
COc1ccc2c(CCNC(=O)Nc3ccccc3)c[nH]c2c1 | -6 | -7 | -6% | ? | 3%
Fc1ccc(-c2nc(-c3cccs3)[nH]c2-c2ccc(F)cc2)cc1 | -10 | -4 | 1% | -26% | -17%
Cc1ccc(N=Cc2cc(Br)cc(Cl)c2O)cc1 | -3 | 4 | 1% | 11µM* | 0%
CC1=C(/C=C/C(C)=C/C=C/C(C)=C/C(=O)Nc2ccc(O)cc2)C(C)(C)CCC1 | -16 | 6 | -30% | 4.5µM*! | 5µM*!
COc1ccc(N/N=C(\C#N)C(=N)SCc2ccccc2)cc1 | -9 | · | 10% | ? | 16µM*
CN1CC(=O)NC1=NC(=O)c1cc(F)c(F)cc1Cl | -2 | -2 | -2% | 10µM* | ?
